We go through 22 compounds from PubChem BioAssay (EPA / NIEHS).

Results filed as inconclusive are left out. Active and inactive are the calls of the source. Rule for the calls, unless noted: active = hit-call score of the fitted dose curve at least 0.9, where 1 is the maximum; inactive = score below 0.9.

The nature of assay [1]: ACEA_ER_80hr: ACEA Biosciences xCELLigence Real-Time Cell Analysis on Estrogen Receptor Agonism for Proliferation (AID 2282667; active = hit-call score of the fitted dose curve at least 0.9, where 1 is the maximum). To be noted: T47D proliferation, impedance (xCELLigence), 80 h. The essentials:
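Impedance readout (RT-CES) of T47D proliferation at 80 h post-dose; gain of signal vs DMSO baseline. Compounds: 8 conc, 1:4 serial, top 100 uM final, ≤0.5% DMSO; biological duplicate.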

Assay [2] in a line: APR_HepG2_CellCycleArrest_24hr: Apredica 24-hour HepG2 Assay for Cell Cycle Arrest (AID 2282905).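 Note: cell cycle arrest scored as ratio of 2N to 4N nuclear DNA content.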 To be noted: imaging, actives raise or lower the signal. The gist of the method:
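Step one: dose HepG2 with test compounds, 0.39–200 uM, 0.5% DMSO, 24 hr. Step two: fix, permeabilize, stain nuclei with Hoechst 33342. Step three: image six fields per well at 20x, quantify DNA content, fit bidirectionally relative to DMSO.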

A short description of assay [3]: APR_HepG2_NuclearSize_24hr: Apredica 24-hour HepG2 Assay for Nuclear Size (AID 2282907). As to conditions: high-content imaging, actives raise or lower the signal. The essentials: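 After fixation and permeabilization, 24-hr-treated HepG2 cells were stained with Hoechst 33342 and imaged on an ArrayScan (20x). Doses spanned 0.39–200 uM in duplicate. Nuclear diameter changes in either direction were fitted relative to 0.5% DMSO controls.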

Assay [4] in a line: APR_HepG2_CellLoss_24hr: Apredica 24-hour HepG2 Assay for Cell Loss (AID 2282908).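 For AC50: fit in both directions so a hit may be cell loss or gain.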 As to conditions: high-content imaging. The essentials: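 Duplicate wells received compound at ten concentrations (0.39–200 uM; final DMSO 0.5% v/v). After fixation with formaldehyde, nuclei stained with Hoechst 33342 were imaged at 20x. Loss or gain of cell count was fitted relative to DMSO controls.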

The nature of assay [5]: APR_HepG2_MicrotubuleCSK_24hr: Apredica 24-hour HepG2 Assay for Microtubule CSK Stabilty (AID 2282909). As to conditions: HepG2 microtubule cytoskeleton imaging, actives raise or lower the signal. The essentials: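 Microtubule stability is scored from tubulin immunofluorescence in fixed HepG2 cells imaged at 20x. Cells receive ten compound concentrations up to 200 uM for 24 h; taxol and DMSO serve as positive and negative controls.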

The nature of assay [6]: APR_HepG2_MitoticArrest_24hr: Apredica 24-hour HepG2 Assay for Mitotic Arrest (AID 2282910). As to conditions: high-content imaging, actives raise or lower the signal. The gist of the method: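 High-content imaging of fixed HepG2 cells labeled with Hoechst 33342 and anti-phospho-histone H3, after 24 h treatment. Ten concentrations 0.39 to 200 uM in duplicate, final DMSO 0.5%; changes fitted both directions relative to DMSO.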

Assay [7] can be described thus: APR_HepG2_MitoMembPot_24hr: Apredica 24-hour HepG2 Assay for Mitochondrial Membrane Potential (AID 2282911). To be noted: imaging, actives raise or lower the signal. The essentials:
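HepG2, 24 hr dosing, 10 concentrations 0.39–200 uM, 0.5% DMSO final. Live-cell MitoTracker Red CMXRos 250 nM 30 min, then 3.7% formaldehyde fix. HCS fluorescence imaging, 20x; bidirectional fit vs DMSO baseline.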

A short description of assay [8]: APR_HepG2_MitoMass_24hr: Apredica 24-hour HepG2 Assay for Mitochondrial Mass (AID 2282912). As to conditions: high-content imaging, actives raise or lower the signal. The gist of the method:
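Readout: fluorescence of MitoTracker Red CMXRos (250 nM, added 30 min pre-fixation) in fixed HepG2 cells imaged by HCS. Exposure lasted 24 hr at 0.39–200 uM; increases and decreases were both fitted relative to DMSO.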

The nature of assay [9]: APR_HepG2_p53Act_24hr: Apredica 24-hour HepG2 Assay for p53 Activation (AID 2282913).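 Note: p53 protein immunofluorescence averaged per cell in HepG2 with Hoechst nuclei.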 To be noted: high-content imaging, actives raise or lower the signal. The essentials:
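Read-out: Cy5 immunofluorescence for p53 in fixed, permeabilized HepG2, imaged by HCS with Hoechst-defined nuclei. Dosing was 24 hr at 0.39–200 uM in 0.5% DMSO. Curves were fitted bidirectionally relative to DMSO.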

Assay [10] can be described thus: APR_HepG2_CellCycleArrest_72hr: Apredica 72-hour HepG2 Assay for Cell Cycle Arrest (AID 2282914). To be noted: high-content imaging, actives raise or lower the signal. The essentials:
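HepG2, 72 hr exposure, 10-point 0.39–200 uM, duplicate, 0.5% DMSO final. Fix 3.7% formaldehyde 30 min RT, Triton X-100 0.5%, Hoechst 33342 2 ug/mL. ArrayScan 20x, six fields/well; DNA content per nucleus; bidirectional fit vs DMSO.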

Take `C1CCC(SSC2CCCCC2)CC1`: the compound was called inactive in assay [1], in assay [3], in assay [5], in assay [6], in [7] and in [8]. Moreover, the AC50 was 72.3 µM (active) in [2], 77.9 µM (active) in assay [4], 88.4 µM (active) in [9] and 62 µM (active) in assay [10].

For `Cc1nc(C)nc(N2C[C@@H](C)N(c3ccnc([C@@H](C)O)n3)[C@@H](C)C2)n1`, the call in assay [1], in assay [2], in assay [3], in assay [4], in assay [5] and in [6] was inactive. Further, the compound was classed as inactive in assay [7], in assay [8], in assay [9] and in [10].

Regarding `Cc1ccc(C)c(O)c1C`, the outcome in assay [1], in assay [2], in assay [3], in assay [4], in assay [5] and in assay [6] was inactive. Also, the compound was called inactive in assay [7], in assay [8] and in assay [9]. The AC50 in assay [10] was 12 µM (active).

As to `CCCCCCCCCCC`, the compound was called inactive in [1], in assay [2], in assay [3], in assay [4], in assay [5] and in assay [6]. Further, the compound was classed as inactive in [7], in [8], in assay [9] and in assay [10].

For `Cc1ccc(Cl)cc1`, the compound was called inactive in [1], in assay [2], in assay [3], in assay [4], in assay [5] and in [6]. Moreover, the call in assay [7], in assay [8], in assay [9] and in [10] was inactive.

For `CC1=C(/C=C/C(C)=C/C=C/C(C)=C/CO)C(C)(C)CCC1`, the result in assay [1], in assay [2], in assay [3], in [5] and in [7] was inactive. Also, the AC50 is 90.6 µM (active) in assay [4]; 81.6 µM (active) in [6]; 113 µM (active) in assay [8]; 85.8 µM (active) in assay [9]; 56.3 µM (active) in [10].

Consider `Cc1oc(-c2ccccc2)nc1CCOc1cccc2c1ccn2CCC(=O)O`, for which the compound was classed as inactive in assay [1], in [2], in assay [3], in assay [4], in [5] and in assay [6]. The outcome in assay [7], in assay [8], in assay [9] and in assay [10] was inactive.

Regarding `Oc1ccc2c(c1)OC[C@@H](N1CCC(O)(c3ccc(F)cc3)CC1)[C@H]2O`, the compound was called inactive in assay [1], in assay [2], in assay [3], in [4], in [5] and in [6]. Besides, the result in assay [8], in [9] and in assay [10] was inactive. The AC50 in assay [7] was 58.7 µM (active).

In the case of `CCCCOC(=O)CCCCCCCCC(=O)OCCCC`, the outcome in assay [1], in assay [2], in [3], in assay [4], in assay [5] and in assay [6] was inactive. The compound was called inactive in [7], in assay [8], in assay [9] and in assay [10].

Take `Oc1ccc2ccccc2c1N=Nc1ccccc1`: the AC50 in assay [1] is 6.47 µM (active); in assay [4] it was 34 µM (active); in [6], 27.1 µM (active); in assay [7] it was 0.0816 µM (active); in assay [10], 0.813 µM (active). In addition, the compound was called inactive in [2], in assay [3], in [5] and in assay [8].

As for `NCCO`, the compound was called inactive in assay [1], in assay [2], in assay [3], in [4], in [5] and in assay [6]. Further, the compound was called inactive in [7], in assay [8] and in assay [10].

Regarding `CC=Cc1ccc(O)c(OC)c1`, the compound was called inactive in assay [1], in assay [3], in assay [4], in [5], in assay [6] and in [7]. Besides, the call in assay [8] and in assay [10] was inactive. Also, the AC50 in assay [2] is 105 µM (active).

As for `C=CCc1ccc(O)c(OC)c1`, the compound was classed as inactive in assay [1], in assay [2], in [3], in assay [4], in assay [5] and in assay [6]. Besides, the result in [7], in [8] and in assay [10] was inactive.

Regarding `Nc1ccc(S(=O)(=O)c2ccc(N)cc2)cc1`, the outcome in assay [1], in assay [2], in assay [3], in assay [4], in assay [5] and in assay [7] was inactive. Besides, the compound was called inactive in [8], in [9] and in assay [10].

Regarding `O=C(OCCCCCOC(=O)c1ccccc1)c1ccccc1`, the call in assay [1], in [2], in assay [3], in assay [4], in [5] and in [6] was inactive. Further, the compound was called inactive in assay [7] and in assay [8]. The AC50 in assay [10] is 103 µM (active).

With `CCCCCCC(=O)OCC`, the outcome in assay [1], in [2], in assay [3], in [4], in [5] and in assay [6] was inactive. In addition, the result in assay [7], in assay [8] and in assay [10] was inactive.

As to `CCCc1cc(=O)[nH]c(=S)[nH]1`, the AC50 in assay [1] is 0.747 µM (active). Besides, the result in [2], in [3], in [4], in assay [5], in assay [6] and in assay [7] was inactive. Moreover, the outcome in assay [8] and in assay [10] was inactive.

Regarding `CCCCN(CCCC)CCCC`, the result in assay [1], in [2], in [3], in assay [4], in assay [5] and in assay [7] was inactive. Also, the compound was classed as inactive in [8], in [9] and in [10].

Consider `Cc1ccccc1Cl`, for which the compound was called inactive in [1], in assay [2], in assay [3], in assay [4], in assay [5] and in assay [7]. Besides, the compound was called inactive in assay [8], in [9] and in assay [10].

For the compound `Cc1cccc(C)c1O`, the call in assay [1], in assay [2], in assay [3], in assay [4], in assay [5] and in assay [6] was inactive. In addition, the outcome in [7], in assay [8] and in assay [10] was inactive.

For the compound `CN[C@H]1CC[C@@H](c2ccc(Cl)c(Cl)c2)c2ccc(S(N)(=O)=O)cc21`, the compound was called inactive in assay [1], in assay [2], in assay [3], in assay [5], in [6] and in [7]. The compound was called inactive in assay [8] and in assay [10]. Besides, the AC50 in assay [4] is 15.1 µM (active).

In the case of `CCOC(=O)CCC(=O)OCC`, the call in [1], in assay [2], in assay [3], in [4], in assay [5] and in assay [6] was inactive. Further, the compound was classed as inactive in assay [7], in assay [8] and in assay [10].
